# Data: PMC7862700, “An all-to-all approach to the identification of sequence-specific readers for epigenetic DNA modifications on cytosine”
# Tests used:
# Assay in all cases: DAPPL (digital affinity profiling via proximity ligation, sequencing); 10 mM Tris-HCl pH 7.5, 50 mM NaCl, 1 mM DTT, 4% glycerol, room temperature, 30 min; GST-TFs on glutathione beads, 16-mer random dsDNA library, 0.1% formaldehyde crosslink after washing; high values mean tight binding
# FLI1 = target: T1, FLI1 (Homo sapiens, UniProt Q01543 1-452); conditions: protein: recombinant; tags: N-terminal GST; dsDNA, one strand shown
# T1 sequence: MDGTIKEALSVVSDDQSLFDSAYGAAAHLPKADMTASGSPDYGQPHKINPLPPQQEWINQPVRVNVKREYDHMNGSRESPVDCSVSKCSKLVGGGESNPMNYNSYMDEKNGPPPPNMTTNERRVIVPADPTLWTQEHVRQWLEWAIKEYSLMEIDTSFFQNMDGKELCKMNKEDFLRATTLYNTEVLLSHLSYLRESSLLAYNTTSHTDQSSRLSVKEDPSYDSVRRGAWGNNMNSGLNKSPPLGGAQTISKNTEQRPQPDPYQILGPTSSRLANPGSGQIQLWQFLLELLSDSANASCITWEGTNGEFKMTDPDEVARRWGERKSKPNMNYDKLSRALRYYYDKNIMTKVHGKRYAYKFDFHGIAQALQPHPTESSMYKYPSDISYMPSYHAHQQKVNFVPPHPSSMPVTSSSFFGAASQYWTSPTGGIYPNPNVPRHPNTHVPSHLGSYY
# Summary of the method: (§1)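 Binding signal is defined as a hexamer's read frequency for one factor over its frequency for the tag-only sample. To obtain reads, GST-fused human transcription factors were expressed in yeast, captured on glutathione beads, barcoded with DNA and pooled with that sample. Pools met 200 nmole of a 16-mer random double-stranded DNA library in Tris/NaCl/DTT/glycerol buffer for 30 min at room temperature before washing, 0.1% formaldehyde crosslinking, proximity ligation (BsaI/T4 ligase, 1 h, 37 °C), PCR and Illumina NextSeq500 sequencing.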
# ELK1 = target: T2, ELK1 (Homo sapiens, UniProt P19419 1-428); conditions: protein: recombinant; tags: N-terminal GST; dsDNA, one strand shown
# T2 sequence: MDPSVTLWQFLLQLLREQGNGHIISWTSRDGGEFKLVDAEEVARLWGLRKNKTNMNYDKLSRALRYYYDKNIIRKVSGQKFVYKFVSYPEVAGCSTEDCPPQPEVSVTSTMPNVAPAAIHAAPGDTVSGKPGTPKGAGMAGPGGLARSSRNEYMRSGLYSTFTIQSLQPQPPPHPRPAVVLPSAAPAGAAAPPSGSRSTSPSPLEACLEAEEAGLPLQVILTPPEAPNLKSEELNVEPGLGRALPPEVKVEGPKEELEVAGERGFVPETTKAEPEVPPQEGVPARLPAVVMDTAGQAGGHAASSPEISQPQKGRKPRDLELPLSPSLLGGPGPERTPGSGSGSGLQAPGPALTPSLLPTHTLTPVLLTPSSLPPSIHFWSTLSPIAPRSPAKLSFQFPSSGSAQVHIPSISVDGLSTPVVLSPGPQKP
# Summary of the method: as §1
# GABPA = target: T3, GABPA (Homo sapiens, UniProt Q06546 1-454); conditions: protein: recombinant; tags: N-terminal GST; dsDNA, one strand shown
# T3 sequence: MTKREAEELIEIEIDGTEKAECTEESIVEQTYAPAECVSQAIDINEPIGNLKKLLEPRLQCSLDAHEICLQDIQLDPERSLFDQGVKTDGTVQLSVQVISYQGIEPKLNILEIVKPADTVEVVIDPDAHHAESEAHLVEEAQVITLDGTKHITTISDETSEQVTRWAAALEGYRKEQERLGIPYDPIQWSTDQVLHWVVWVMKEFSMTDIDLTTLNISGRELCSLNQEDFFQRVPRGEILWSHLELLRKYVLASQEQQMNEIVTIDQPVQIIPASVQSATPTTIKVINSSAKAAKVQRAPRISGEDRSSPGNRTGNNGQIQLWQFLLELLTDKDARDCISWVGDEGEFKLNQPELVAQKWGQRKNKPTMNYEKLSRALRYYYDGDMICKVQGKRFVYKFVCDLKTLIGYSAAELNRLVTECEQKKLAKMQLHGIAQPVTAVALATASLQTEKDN
# Summary of the method: as §1
# ERG = target: T4, ERG (Homo sapiens, UniProt P11308 1-479); conditions: protein: recombinant; tags: N-terminal GST; dsDNA, one strand shown
# T4 sequence: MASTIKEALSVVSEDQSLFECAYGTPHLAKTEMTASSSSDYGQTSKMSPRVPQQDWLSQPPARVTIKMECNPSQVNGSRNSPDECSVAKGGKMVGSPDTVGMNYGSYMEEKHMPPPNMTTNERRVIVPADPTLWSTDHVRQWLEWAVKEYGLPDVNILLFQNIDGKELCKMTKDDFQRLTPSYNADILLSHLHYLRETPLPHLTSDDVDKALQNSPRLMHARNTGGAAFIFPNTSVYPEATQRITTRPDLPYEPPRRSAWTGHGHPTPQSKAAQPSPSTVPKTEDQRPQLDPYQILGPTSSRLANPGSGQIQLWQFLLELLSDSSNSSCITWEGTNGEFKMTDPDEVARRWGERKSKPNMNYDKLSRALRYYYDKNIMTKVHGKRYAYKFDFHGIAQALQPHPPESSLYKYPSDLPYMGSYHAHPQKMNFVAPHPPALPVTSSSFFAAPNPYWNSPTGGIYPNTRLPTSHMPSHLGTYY
# Summary of the method: as §1
# ELF1 = ELF1 (Homo sapiens, UniProt P32519 1-619); conditions: protein: recombinant; tags: N-terminal GST; dsDNA, one strand shown
# Summary of the method: as §1
# EHF = target: T5, EHF (Homo sapiens, UniProt Q9NZC4 1-300); conditions: protein: recombinant; tags: N-terminal GST; dsDNA, one strand shown
# T5 sequence: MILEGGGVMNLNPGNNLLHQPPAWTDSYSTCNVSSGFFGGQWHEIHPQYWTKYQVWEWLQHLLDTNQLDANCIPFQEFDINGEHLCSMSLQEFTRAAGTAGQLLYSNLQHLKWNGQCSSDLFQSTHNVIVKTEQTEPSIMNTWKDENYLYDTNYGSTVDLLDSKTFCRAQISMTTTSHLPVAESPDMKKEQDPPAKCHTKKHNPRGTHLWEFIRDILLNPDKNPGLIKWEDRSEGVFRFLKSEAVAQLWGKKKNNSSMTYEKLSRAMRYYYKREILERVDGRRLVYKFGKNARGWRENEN
# Summary of the method: as §1
# SPI1 = SPI1 (Homo sapiens, UniProt P17947 1-270); conditions: protein: recombinant; tags: N-terminal GST; dsDNA, one strand shown
# Summary of the method: as §1
# ELK3 = target: T6, ELK3 (Homo sapiens, UniProt P41970 1-407); conditions: protein: recombinant; tags: N-terminal GST; dsDNA, one strand shown
# T6 sequence: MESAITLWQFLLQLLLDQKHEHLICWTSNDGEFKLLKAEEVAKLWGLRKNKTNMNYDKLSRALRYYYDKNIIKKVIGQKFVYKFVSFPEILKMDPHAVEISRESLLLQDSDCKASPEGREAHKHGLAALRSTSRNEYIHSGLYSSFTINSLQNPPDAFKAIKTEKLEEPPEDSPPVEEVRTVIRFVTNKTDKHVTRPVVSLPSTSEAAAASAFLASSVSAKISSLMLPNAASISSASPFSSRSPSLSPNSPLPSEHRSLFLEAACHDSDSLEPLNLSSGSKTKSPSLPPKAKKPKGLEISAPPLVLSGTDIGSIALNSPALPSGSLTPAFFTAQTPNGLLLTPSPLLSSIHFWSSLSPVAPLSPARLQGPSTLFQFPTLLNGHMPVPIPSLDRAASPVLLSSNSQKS
# Summary of the method: as §1
# FEV = target: T7, FEV (Homo sapiens, UniProt Q99581 1-238); conditions: protein: recombinant; tags: N-terminal GST; dsDNA, one strand shown
# T7 sequence: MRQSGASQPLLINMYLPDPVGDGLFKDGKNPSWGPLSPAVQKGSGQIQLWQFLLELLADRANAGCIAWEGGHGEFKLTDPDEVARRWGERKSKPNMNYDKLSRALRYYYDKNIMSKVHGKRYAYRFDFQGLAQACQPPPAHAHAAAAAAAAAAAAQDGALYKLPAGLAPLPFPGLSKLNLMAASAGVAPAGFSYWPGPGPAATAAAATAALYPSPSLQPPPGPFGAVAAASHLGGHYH
# Summary of the method: as §1
# ETV5 = ETV5 (Homo sapiens, UniProt P41161 1-510); conditions: protein: recombinant; tags: N-terminal GST; dsDNA, one strand shown
# Summary of the method: as §1
# HSF1 = HSF1 (Homo sapiens, UniProt Q00613 1-529); conditions: protein: recombinant; tags: N-terminal GST; chain copies: 3; dsDNA, one strand shown
# Summary of the method: as §1
# SPIC = target: T8, SPIC (Homo sapiens, UniProt Q8N5J4 1-248); conditions: protein: recombinant; tags: N-terminal GST; dsDNA, one strand shown
# T8 sequence: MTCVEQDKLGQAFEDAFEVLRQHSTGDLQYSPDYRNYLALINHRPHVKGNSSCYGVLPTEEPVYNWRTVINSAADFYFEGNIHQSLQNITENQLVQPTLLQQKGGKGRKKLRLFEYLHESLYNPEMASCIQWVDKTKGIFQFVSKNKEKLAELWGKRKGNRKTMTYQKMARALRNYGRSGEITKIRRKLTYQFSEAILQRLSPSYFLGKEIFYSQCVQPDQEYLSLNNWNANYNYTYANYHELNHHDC
# Summary of the method: as §1
# ELF4 = ELF4 (Homo sapiens, UniProt Q99607 1-663); conditions: protein: recombinant; tags: N-terminal GST; dsDNA, one strand shown
# Summary of the method: as §1
# ELK4 = target: T9, ELK4 (Homo sapiens, UniProt P28324-2 1-405); conditions: protein: recombinant; tags: N-terminal GST; dsDNA, one strand shown
# T9 sequence: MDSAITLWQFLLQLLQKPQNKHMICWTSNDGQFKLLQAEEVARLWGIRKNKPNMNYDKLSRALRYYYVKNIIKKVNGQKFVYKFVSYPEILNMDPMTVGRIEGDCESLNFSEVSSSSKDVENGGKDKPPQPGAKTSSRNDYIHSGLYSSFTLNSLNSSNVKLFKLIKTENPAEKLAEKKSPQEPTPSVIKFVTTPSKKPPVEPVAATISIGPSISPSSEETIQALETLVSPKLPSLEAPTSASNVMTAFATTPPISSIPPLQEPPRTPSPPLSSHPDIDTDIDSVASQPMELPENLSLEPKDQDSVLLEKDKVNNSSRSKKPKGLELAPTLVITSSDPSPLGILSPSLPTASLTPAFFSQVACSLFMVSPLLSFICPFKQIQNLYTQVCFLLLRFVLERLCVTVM
# Summary of the method: as §1
# ETV2 = target: T10, ETV2 (Homo sapiens, UniProt O00321 1-342); conditions: protein: recombinant; tags: N-terminal GST; dsDNA, one strand shown
# T10 sequence: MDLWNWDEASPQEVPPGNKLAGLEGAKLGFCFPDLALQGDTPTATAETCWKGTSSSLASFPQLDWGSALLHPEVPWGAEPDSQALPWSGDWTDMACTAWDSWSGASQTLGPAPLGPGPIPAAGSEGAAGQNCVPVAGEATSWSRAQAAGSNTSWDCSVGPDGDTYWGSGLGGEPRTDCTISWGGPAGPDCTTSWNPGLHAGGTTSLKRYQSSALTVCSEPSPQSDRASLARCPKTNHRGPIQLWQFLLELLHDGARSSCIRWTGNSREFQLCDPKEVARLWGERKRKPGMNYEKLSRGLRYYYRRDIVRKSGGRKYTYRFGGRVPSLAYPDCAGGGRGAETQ
# Summary of the method: as §1
# ELF3 = target: T11, ELF3 (Homo sapiens, UniProt P78545 1-371); conditions: protein: recombinant; tags: N-terminal GST; dsDNA, one strand shown
# T11 sequence: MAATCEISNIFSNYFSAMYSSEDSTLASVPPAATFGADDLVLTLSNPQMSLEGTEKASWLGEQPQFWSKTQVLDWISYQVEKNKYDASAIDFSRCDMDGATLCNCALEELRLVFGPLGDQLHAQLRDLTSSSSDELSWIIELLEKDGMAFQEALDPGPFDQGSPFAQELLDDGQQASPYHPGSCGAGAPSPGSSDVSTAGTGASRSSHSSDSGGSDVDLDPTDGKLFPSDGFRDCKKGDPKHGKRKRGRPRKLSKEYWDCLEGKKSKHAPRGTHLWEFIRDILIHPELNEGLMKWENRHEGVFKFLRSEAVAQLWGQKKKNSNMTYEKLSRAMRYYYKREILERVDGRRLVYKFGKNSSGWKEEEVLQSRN
# Summary of the method: as §1
# ETV1 = ETV1 (Homo sapiens, UniProt P50549 1-477); conditions: protein: recombinant; tags: N-terminal GST; dsDNA, one strand shown
# Summary of the method: as §1
# Sequence of ETV5 (P41161 whole entry): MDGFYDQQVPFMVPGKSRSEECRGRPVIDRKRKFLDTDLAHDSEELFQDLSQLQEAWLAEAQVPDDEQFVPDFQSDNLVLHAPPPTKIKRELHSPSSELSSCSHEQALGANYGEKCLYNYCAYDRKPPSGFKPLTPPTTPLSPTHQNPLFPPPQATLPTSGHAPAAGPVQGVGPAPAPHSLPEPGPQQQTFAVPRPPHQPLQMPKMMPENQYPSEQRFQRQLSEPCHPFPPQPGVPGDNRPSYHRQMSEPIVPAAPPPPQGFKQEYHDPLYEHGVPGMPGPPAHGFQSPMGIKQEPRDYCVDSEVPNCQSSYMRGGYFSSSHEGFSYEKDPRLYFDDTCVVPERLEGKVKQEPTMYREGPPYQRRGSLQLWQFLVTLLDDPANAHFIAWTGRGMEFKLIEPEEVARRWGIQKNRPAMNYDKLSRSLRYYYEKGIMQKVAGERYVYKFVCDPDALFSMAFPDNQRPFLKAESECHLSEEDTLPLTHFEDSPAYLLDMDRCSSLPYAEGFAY
# Sequence of ELF4 (Q99607 whole entry): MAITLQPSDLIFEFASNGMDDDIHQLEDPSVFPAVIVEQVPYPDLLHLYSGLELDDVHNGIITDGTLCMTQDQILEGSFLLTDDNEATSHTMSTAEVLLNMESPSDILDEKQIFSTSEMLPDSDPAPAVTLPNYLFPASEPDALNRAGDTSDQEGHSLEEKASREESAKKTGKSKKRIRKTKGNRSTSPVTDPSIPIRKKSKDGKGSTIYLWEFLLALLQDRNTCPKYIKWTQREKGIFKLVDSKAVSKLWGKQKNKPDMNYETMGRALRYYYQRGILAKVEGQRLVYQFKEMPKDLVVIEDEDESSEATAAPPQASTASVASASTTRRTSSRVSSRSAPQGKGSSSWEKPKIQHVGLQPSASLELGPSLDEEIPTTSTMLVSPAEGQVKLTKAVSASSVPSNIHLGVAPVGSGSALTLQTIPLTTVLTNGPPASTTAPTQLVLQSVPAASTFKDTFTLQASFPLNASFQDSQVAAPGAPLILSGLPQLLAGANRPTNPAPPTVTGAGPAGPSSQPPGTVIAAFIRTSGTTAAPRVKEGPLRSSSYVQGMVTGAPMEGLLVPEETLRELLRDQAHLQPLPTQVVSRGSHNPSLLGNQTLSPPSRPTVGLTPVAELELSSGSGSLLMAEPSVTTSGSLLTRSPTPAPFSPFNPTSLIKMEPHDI
# Sequence of ELF1 (P32519 whole entry): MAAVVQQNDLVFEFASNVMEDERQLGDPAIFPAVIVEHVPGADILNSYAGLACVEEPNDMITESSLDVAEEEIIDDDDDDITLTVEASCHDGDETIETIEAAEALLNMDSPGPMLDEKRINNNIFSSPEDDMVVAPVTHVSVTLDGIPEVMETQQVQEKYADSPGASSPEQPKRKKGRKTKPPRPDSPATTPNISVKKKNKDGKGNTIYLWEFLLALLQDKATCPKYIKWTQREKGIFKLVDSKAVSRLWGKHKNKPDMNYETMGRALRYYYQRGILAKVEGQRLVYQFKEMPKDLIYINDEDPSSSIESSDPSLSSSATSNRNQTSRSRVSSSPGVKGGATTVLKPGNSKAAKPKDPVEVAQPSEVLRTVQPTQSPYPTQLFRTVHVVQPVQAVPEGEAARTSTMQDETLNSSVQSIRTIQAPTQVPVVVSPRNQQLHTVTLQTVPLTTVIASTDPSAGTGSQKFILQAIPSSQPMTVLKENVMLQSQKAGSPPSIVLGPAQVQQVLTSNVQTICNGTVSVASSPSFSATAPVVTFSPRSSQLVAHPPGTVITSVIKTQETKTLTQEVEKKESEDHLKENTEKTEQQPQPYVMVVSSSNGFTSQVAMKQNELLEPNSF
# Sequence of HSF1 (Q00613 whole entry): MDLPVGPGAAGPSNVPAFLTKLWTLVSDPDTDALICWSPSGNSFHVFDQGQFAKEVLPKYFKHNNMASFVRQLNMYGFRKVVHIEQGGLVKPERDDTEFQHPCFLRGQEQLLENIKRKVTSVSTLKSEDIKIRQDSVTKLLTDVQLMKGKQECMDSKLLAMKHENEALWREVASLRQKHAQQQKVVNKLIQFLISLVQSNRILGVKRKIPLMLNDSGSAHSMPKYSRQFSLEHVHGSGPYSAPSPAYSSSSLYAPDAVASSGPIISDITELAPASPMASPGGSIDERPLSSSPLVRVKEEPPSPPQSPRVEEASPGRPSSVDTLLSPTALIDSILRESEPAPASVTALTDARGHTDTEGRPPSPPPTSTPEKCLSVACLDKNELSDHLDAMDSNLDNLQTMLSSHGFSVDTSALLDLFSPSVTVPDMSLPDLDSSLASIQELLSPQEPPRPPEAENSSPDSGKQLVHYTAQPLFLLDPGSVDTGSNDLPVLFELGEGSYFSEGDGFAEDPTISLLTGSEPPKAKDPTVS
# Sequence of ETV1 (P50549 whole entry): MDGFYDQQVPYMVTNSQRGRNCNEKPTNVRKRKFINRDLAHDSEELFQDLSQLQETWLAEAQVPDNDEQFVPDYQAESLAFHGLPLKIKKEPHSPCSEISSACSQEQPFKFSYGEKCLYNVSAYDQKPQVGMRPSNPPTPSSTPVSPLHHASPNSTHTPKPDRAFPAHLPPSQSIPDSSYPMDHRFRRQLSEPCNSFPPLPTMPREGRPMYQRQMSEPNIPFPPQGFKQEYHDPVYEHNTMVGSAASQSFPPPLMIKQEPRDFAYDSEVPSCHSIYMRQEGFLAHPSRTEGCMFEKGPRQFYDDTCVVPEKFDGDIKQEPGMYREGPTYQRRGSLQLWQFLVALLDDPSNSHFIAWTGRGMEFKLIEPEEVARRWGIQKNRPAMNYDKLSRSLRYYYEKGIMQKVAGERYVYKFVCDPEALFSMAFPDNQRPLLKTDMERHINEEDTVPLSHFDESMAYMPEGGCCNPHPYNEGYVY
sequence,measurement,setting,value
CACGAA,binding signal,FLI1,"1.05 fold enrichment (6-mer frequency, TF over GST control)"
same,binding signal,ELK1,"1.15 fold enrichment (6-mer frequency, TF over GST control)"
same,binding signal,GABPA,"1.19 fold enrichment (6-mer frequency, TF over GST control)"
same,binding signal,ERG,"1.1 fold enrichment (6-mer frequency, TF over GST control)"
same,binding signal,ELF1,"1.11 fold enrichment (6-mer frequency, TF over GST control)"
same,binding signal,EHF,"1.07 fold enrichment (6-mer frequency, TF over GST control)"
same,binding signal,SPI1,"1.06 fold enrichment (6-mer frequency, TF over GST control)"
same,binding signal,ELK3,"1.03 fold enrichment (6-mer frequency, TF over GST control)"
same,binding signal,FEV,"1.09 fold enrichment (6-mer frequency, TF over GST control)"
same,binding signal,ETV5,"1.1 fold enrichment (6-mer frequency, TF over GST control)"
same,binding signal,HSF1,"1.39 fold enrichment (6-mer frequency, TF over GST control)"
same,binding signal,SPIC,"1.12 fold enrichment (6-mer frequency, TF over GST control)"
same,binding signal,ELF4,"1.2 fold enrichment (6-mer frequency, TF over GST control)"
same,binding signal,ELK4,"1.3 fold enrichment (6-mer frequency, TF over GST control)"
same,binding signal,ETV2,"1.18 fold enrichment (6-mer frequency, TF over GST control)"
same,binding signal,ELF3,"1.07 fold enrichment (6-mer frequency, TF over GST control)"
same,binding signal,ETV1,"1.14 fold enrichment (6-mer frequency, TF over GST control)"
